Data as given in PubChem BioAssay (Tox21).
Several values for one entry are separate records, joined by “and”; a condition that tells them apart may be missing. Identical values can stand only once. Records with an inconclusive call do not appear. More than one record can exist for a structure, and the calls need not agree. Activity calls are given as the source filed them. The call rests on the fitted dose curve; in most records, active means well fitted curve in the direction sought with a large enough effect in the repeat runs; inconclusive means weak or mixed curves; inactive means no such curve, though single readings can be large; an effect the other way counts as inactive or inconclusive.

Experiments:
[1] = qHTS RealTime-Glo MT Cell Viability Assay in HepG2 cells - 40 hour (AID 1224870); further: nearly all actives have a fitted effect of over 50% in size
How it was run: (§1)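 HepG2 cells mixed with RealTime-Glo MT reagents (NanoLuc plus cell-permeant prosubstrate) were seeded at 600 cells/well, incubated 5 h at 37 C/5% CO2, then pinned with compounds in DMSO; nonlytic luminescence tracked viability during 40 h treatment.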

[2] = A CellTox Green Cytotoxicity Assay to monitor cytotoxicity in HEK293 cells - 40 hour (AID 1224871); further: nearly all actives have a fitted effect of over 45% in size; further: potency means the concentration at half of the fitted maximal effect
How it was run: (§2)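 Real-time, in one plate: 600 HEK293 cells/well with dead-cell DNA dye, pinned compound after 5 h, 37 C incubation over 40 h; viable cells give no appreciable fluorescence.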

[3] = qHTS RealTime-Glo MT Cell Viability Assay in HEK293 cells - 16 hour (AID 1224872); further: nearly all actives have a fitted effect of over 50% in size; further: potency means the concentration at half of the fitted maximal effect
How it was run: (§3)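 Quantitative high-throughput screen of the Tox21 10K library in HEK293: cells and RealTime-Glo reagents plated together, compound added at 5 h, luminescence monitored through 40 h at 37 C.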

[4] = qHTS RealTime-Glo MT Cell Viability Assay in HepG2 cells - 8 hour (AID 1224873); further: nearly all actives have a fitted effect of over 55% in size
How it was run: as §1

[5] = qHTS RealTime-Glo MT Cell Viability Assay in HEK293 cells - 40 hour (AID 1224874); details: RealTime-Glo luminescence; max response: stronger effect = lower value; further: nearly all actives have a fitted effect of over 50% in size; further: potency means the concentration at half of the fitted maximal effect
How it was run: (§4)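 Kinetic, non-lysing viability readout. Seed HEK293 (600/well) with reagent, incubate 5 h at 37 C/5% CO2, pin 23 nL compound in DMSO, incubate at 37 C, read luminescence at 0, 8, 16, 24, 32, 40 h.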

[6] = A CellTox Green Cytotoxicity Assay to monitor cytotoxicity in HEK293 cells - 24 hour (AID 1224875); further: series mostly up to about 77 µM; nearly all actives have a fitted effect of over 45% in size
How it was run: as §2

[7] = A CellTox Green Cytotoxicity Assay to monitor cytotoxicity in HepG2 cells - 16 hour (AID 1224876); further: nearly all actives have a fitted effect of over 45% in size; further: potency means the concentration at half of the fitted maximal effect
How it was run: (§5)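 Cytotoxicity was tracked as dead-cell DNA fluorescence in HepG2 cells treated with test compounds at 37 C; each time-point value comes from one kinetic series spanning 0, 8, 16, 24, 32 and 40 h.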

[8] = qHTS RealTime-Glo MT Cell Viability Assay in HepG2 cells - 32 hour (AID 1224877); further: nearly all actives have a fitted effect of over 55% in size
How it was run: (§6)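 Compound treatment began 5 h after plating HepG2 cells (600/well) with NanoLuc luciferase and prosubstrate. Plates stayed at 37 C for 40 h; luminescence was captured at six time points, 0 h through 40 h.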

[9] = A CellTox Green Cytotoxicity Assay to monitor cytotoxicity in HepG2 cells - 24 hour (AID 1224878); further: nearly all actives have a fitted effect of over 45% in size; further: potency means the concentration at half of the fitted maximal effect
How it was run: as §5

[10] = A CellTox Green Cytotoxicity Assay to monitor cytotoxicity in HepG2 cells - 40 hour (AID 1224879); further: nearly all actives have a fitted effect of over 40% in size; further: potency means the concentration at half of the fitted maximal effect
How it was run: as §5

[11] = qHTS RealTime-Glo MT Cell Viability Assay in HEK293 cells - 0 hour (AID 1224880)
How it was run: as §4

[12] = A CellTox Green Cytotoxicity Assay to monitor cytotoxicity in HEK293 cells - 32 hour (AID 1224881); further: nearly all actives have a fitted effect of over 40% in size; further: potency means the concentration at half of the fitted maximal effect
How it was run: as §2

[13] = A CellTox Green Cytotoxicity Assay to monitor cytotoxicity in HepG2 cells - 0 hour (AID 1224882); further: nearly all actives have a fitted effect of over 35% in size; further: potency means the concentration at half of the fitted maximal effect
How it was run: as §5

[14] = A CellTox Green Cytotoxicity Assay to monitor cytotoxicity in HepG2 cells - 32 hour (AID 1224883); further: nearly all actives have a fitted effect of over 50% in size; further: potency means the concentration at half of the fitted maximal effect
How it was run: as §5

[15] = A CellTox Green Cytotoxicity Assay to monitor cytotoxicity in HEK293 cells - 8 hour (AID 1224884); further: nearly all actives have a fitted effect of over 35% in size; further: potency means the concentration at half of the fitted maximal effect
How it was run: as §2

[16] = qHTS RealTime-Glo MT Cell Viability Assay in HepG2 cells - 16 hour (AID 1224885); further: nearly all actives have a fitted effect of over 50% in size
How it was run: as §6

[17] = qHTS RealTime-Glo MT Cell Viability Assay in HEK293 cells - 24 hour (AID 1224886); further: nearly all actives have a fitted effect of over 50% in size; further: potency means the concentration at half of the fitted maximal effect
How it was run: as §3

[18] = qHTS RealTime-Glo MT Cell Viability Assay in HEK293 cells - 8 hour (AID 1224887); further: nearly all actives have a fitted effect of over 50% in size; further: potency means the concentration at half of the fitted maximal effect
How it was run: as §4

[19] = A CellTox Green Cytotoxicity Assay to monitor cytotoxicity in HEK293 cells - 16 hour (AID 1224888); further: nearly all actives have a fitted effect of over 35% in size
How it was run: as §2

[20] = qHTS RealTime-Glo MT Cell Viability Assay in HepG2 cells - 0 hour (AID 1224889); further: nearly all actives have a fitted effect of over 50% in size
How it was run: as §6
On the % scale 0 is the no-effect control and ±100 the full control effect.

O=C(Oc1ccccc1)c1ccc(O)cc1
inactive: Potency [1] | Potency [2] | Potency [3] | Potency [4] | max response [5] -21.6% and -15.5% | Potency [6] | Potency [7] | Potency [8] | Potency [9] | Potency [10] | Potency [11] | Potency [12] | Potency [13] | Potency [14] | Potency [15] | Potency [16] | Potency [17] | Potency [18] | Potency [19]

O=C1O[C@H](CO)[C@@H](O)[C@H](O)[C@H]1O
inactive: Potency [1] | Potency [2] | Potency [3] | Potency [4] | max response [5] 1.84% and 0.71% | Potency [6] | Potency [8] | Potency [9] | Potency [10] | Potency [11] | Potency [12] | Potency [13] | Potency [14] | Potency [15] | Potency [16] | Potency [17] | Potency [18] | Potency [19]

CCCCCCCCCC(=O)O
inactive: Potency [1] | Potency [2] | Potency [3] | Potency [4] | max response [5] 7.81% and 12.5% | Potency [6] | Potency [7] | Potency [8] | Potency [9] | Potency [10] | Potency [11] | Potency [12] | Potency [13] | Potency [14] | Potency [15] | Potency [16] | Potency [17] | Potency [18] | Potency [19]

NCCNCCNCCNCCN
inactive: Potency [1] | Potency [2] | Potency [3] | Potency [4] | max response [5] 1.39% and 5.6% | Potency [6] | Potency [8] | Potency [9] | Potency [10] | Potency [11] | Potency [12] | Potency [13] | Potency [14] | Potency [15] | Potency [16] | Potency [17] | Potency [18] | Potency [19] | Potency [20]

c1ccc2[nH]cnc2c1
inactive: Potency [1] | Potency [2] | Potency [3] | Potency [4] | max response [5] -5.47% and 1.04% | Potency [6] | Potency [7] | Potency [8] | Potency [9] | Potency [10] | Potency [11] | Potency [12] | Potency [13] | Potency [14] | Potency [15] | Potency [16] | Potency [17] | Potency [18] | Potency [19] | Potency [20]

c1ccc2ccccc2c1
inactive: Potency [1] | Potency [2] | Potency [3] | Potency [4] | max response [5] 0.777% and 7.95% | Potency [6] | Potency [7] | Potency [8] | Potency [9] | Potency [10] | Potency [11] | Potency [12] | Potency [13] | Potency [14] | Potency [15] | Potency [16] | Potency [17] | Potency [18] | Potency [19]

CCc1ccc(O)cc1
inactive: Potency [1] | Potency [2] | Potency [3] | Potency [4] | max response [5] 3.14% and 3.17% | Potency [6] | Potency [7] | Potency [8] | Potency [9] | Potency [10] | Potency [11] | Potency [12] | Potency [13] | Potency [14] | Potency [15] | Potency [16] | Potency [17] | Potency [18] | Potency [19]

CCCCC(CC)COC(=O)CCCCCCCC(=O)OCC(CC)CCCC (stereo not drawn)
24.5 µM (active) and inactive: Potency [3] | Potency [17]
54.9 µM (active) and inactive: Potency [12] | Potency [13] | Potency [15]
active: Potency [5] 4.9 µM | Potency [7] 49 µM | Potency [9] 49 µM | Potency [10] 43.6 µM | Potency [14] 49 µM
49 µM (active) and inactive: Potency [2]
inactive: Potency [1] | Potency [4] | max response [5] 4.32% | Potency [8] | Potency [11] | Potency [16] | Potency [18] | Potency [20]

O=Nc1ccc(O)cc1
24 µM (active) and inactive: Potency [18]
inactive: Potency [1] | Potency [2] | Potency [3] | Potency [4] | max response [5] 2.25% | Potency [6] | Potency [7] | Potency [8] | Potency [9] | Potency [10] | Potency [11] | Potency [12] | Potency [14] | Potency [15] | Potency [16] | Potency [17] | Potency [19] | Potency [20]

Nc1nc2ncc(CNc3ccc(C(=O)N[C@@H](CCC(=O)O)C(=O)O)cc3)nc2c(=O)[nH]1
inactive: Potency [1] | Potency [2] | Potency [3] | Potency [4] | max response [5] 21.4% and 0.94% | Potency [6] | Potency [7] | Potency [8] | Potency [9] | Potency [10] | Potency [11] | Potency [12] | Potency [13] | Potency [14] | Potency [15] | Potency [16] | Potency [17] | Potency [18] | Potency [19]

CCc1ccccc1O
54.7 µM (active) and inactive: Potency [2]
inactive: Potency [1] | Potency [3] | Potency [4] | max response [5] -2.02% | Potency [6] | Potency [8] | Potency [9] | Potency [10] | Potency [11] | Potency [12] | Potency [13] | Potency [14] | Potency [15] | Potency [16] | Potency [17] | Potency [18] | Potency [19] | Potency [20]

CCCCCCC(C)(C)S
inactive: Potency [1] | Potency [2] | Potency [3] | Potency [4] | max response [5] 2.32% and -0.908% | Potency [6] | Potency [8] | Potency [9] | Potency [10] | Potency [11] | Potency [12] | Potency [13] | Potency [14] | Potency [15] | Potency [16] | Potency [17] | Potency [18] | Potency [19] | Potency [20]
